Rows were chosen to be rich in hits. Some 3.6% of all compounds tested hit in one or more screens of this group.
HEK293 cAMP cs: counter-screen for TSHR agonists: cAMP increase in parental HEK293. parental HEK293 CNG cAMP sensor, membrane potential fluorescence. Potency, µM (top dose mostly 57.1 µM), actives largely listed as activators. actives 2.5% (n = 73,000). AID 938; also: nearly all actives have a fitted effect of over 55% in size
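Parental HEK 293 cells stably expressing a cAMP-gated CNG channel were loaded with membrane potential dye containing 100 uM RO 20-1724 for 60 min. Compound added for 30 min; depolarization read as fluorescence intensity at 590 nm.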
TSHR ag: agonists of human thyroid stimulating hormone receptor; HEK293-CNG-TSHR cells (CNG channel as cAMP sensor), membrane potential dye, cAMP; Potency, µM (doses to about 57.1 µM), usual class: activators; actives 0.48% (n = 73,000); active = well fitted activation curve with a large enough effect in the main read-out, with a control signal flat, not every such curve was filed as active; inconclusive = small, poorly fitted or top-dose-only effect, or a change in a side signal; inactive = no such curve, though single readings can be large or run the other way; reference of the percent scale not stated here;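 also: the control signal comes from parental cells without the receptor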
Target sequence (P16473 whole entry, looked up): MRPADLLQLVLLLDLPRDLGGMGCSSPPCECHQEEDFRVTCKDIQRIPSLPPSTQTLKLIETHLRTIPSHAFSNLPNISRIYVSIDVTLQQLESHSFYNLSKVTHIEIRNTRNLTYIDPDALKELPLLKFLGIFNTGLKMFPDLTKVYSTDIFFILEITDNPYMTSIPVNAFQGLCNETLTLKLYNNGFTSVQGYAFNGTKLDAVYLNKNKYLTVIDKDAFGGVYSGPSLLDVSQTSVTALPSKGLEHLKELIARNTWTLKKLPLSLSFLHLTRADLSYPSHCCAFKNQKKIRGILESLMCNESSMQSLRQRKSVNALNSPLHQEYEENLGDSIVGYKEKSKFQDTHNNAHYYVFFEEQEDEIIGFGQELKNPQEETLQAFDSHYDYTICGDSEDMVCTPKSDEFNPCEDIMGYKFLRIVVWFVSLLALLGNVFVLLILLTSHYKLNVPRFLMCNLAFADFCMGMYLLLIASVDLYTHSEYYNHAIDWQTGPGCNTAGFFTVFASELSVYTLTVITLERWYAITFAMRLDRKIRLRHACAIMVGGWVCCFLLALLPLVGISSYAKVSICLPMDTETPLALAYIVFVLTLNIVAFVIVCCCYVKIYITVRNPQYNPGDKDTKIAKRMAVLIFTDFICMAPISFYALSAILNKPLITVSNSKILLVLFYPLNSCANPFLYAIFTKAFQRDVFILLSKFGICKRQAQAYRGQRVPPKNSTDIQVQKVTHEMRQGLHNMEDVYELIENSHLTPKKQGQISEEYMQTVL
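cAMP rise detected as CNG-channel membrane depolarization by fluorescent dye (emission 590 nm), 30 min after compound, following 60 min dye loading containing 100 uM RO 20-1724 at room temperature. Cells: TSHR/CNG HEK 293, with parental CNG HEK 293 as control.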
CRE-bla Fsk: alters forskolin-stimulated CRE reporter signaling in CHO cells | Potency, µM (series often up to 38.2 µM), hits mostly activators | actives 2.5% (n = 71,000) | CHO CRE-bla reporter (cAMP response element driving beta-lactamase), forskolin EC10, beta-lactamase ratio; active = well fitted activation curve with a large enough effect in the signal ratio, with a control signal flat, not every such curve was filed as active; inconclusive = small, poorly fitted or top-dose-only effect, or effect the other way, or a change in a side signal; the % refers to the signal ratio
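Modulation of forskolin signalling: compounds in titration series added with EC10 NKH 477 to CHO cells carrying a CRE-driven beta-lactamase reporter, 3 h, 37C. CCF4 FRET ratio (460/530 nm, ex 405 nm) gives %activity and AC50.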
ERK AVP block: vasopressin-driven ERK pathway inhibition; actives 0.99% (n = 72,000); HEK293-V1b, vasopressin-stimulated pERK AlphaScreen; AID 995; Potency, µM (doses to about 57.5 µM), actives largely listed as inhibitors; also: nearly all actives have a fitted effect of over 55% in size
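V1b-HEK293 cells; cpd 30 min 37C; 25 nM vasopressin 5 min; lyse 10 min; AlphaScreen beads 5 hr RT. Normalized to DMSO basal and 25 nM vasopressin; AC50 by Hill fit.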
IkB signaling: inhibitors of IkB signaling in ABC-DLBCL cells | ABC-DLBCL IkBa-CBG/CBR dual luciferase ratio, 4 h; response scale: scaled: untreated 0%, proteasome inhibitor 100% | Potency, µM (highest dose often 57.1 µM) | actives 0.04% (n = 110,000) | AID 445; active = well fitted curve in the direction sought with a large enough effect in the signal ratio, not every such curve was filed as active; inconclusive = small, poorly fitted or top-dose-only effect, or a change in a side signal; the % refers to the signal ratio;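 also: the direction sought is a rising ratio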
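Curves were fitted separately to fusion (green), unfused (red) and ratio luminescence, then classed by r2, magnitude and activity. Cells: OCI-Ly3, 4 h compound plus doxycycline at 37C; 10 uM MG-132 defined full response.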
CHO tox 24h: CHO cell toxicity at 24 h by ATP luminescence; 120 tested, under 10 active; activity, negative = viability loss, % at 46.1 µM; AID 905; CRE-bla CHO viability, ATP luminescence, 24 h; shares compounds with CRE-bla Fsk
CHO tox 40h: CHO cell toxicity at 40 h by ATP luminescence; CRE-bla CHO viability, ATP luminescence, 40 h; shares compounds with CRE-bla Fsk; 120 tested, under 10 active; AID 906; Potency, µM, actives largely listed as inhibitors
CRE-luc potent: boosts CRE luciferase signal in HEK293 cells. shares compounds with CRE-bla Fsk. HEK293 CRE-luc2P, NKH477 EC10 potentiation, luminescence, 4 h. Potency, µM (titrated, usually from 38.3 µM), most hits filed as activators. actives 80% (n = 120)
parental cAMP: TSHR-independent cAMP elevation, counter-screen | activity change, negative = inhibition, % at 32.9 µM | 150 tested, under 10 active | shares compounds with TSHR ag | AID 953 | parental HEK293 CNG biosensor, cAMP membrane potential fluorescence
Numbers stand for hits; i = inactive; ? = inconclusive; nt = no result shown; ! = not confirmed by another sample; [ ] = remark or other dose. Unless noted, calls follow the shape of the dose curve; as a rule, active = well fitted curve in the direction sought with a large enough effect; inconclusive = small, poorly fitted or top-dose-only effect, or another doubt; inactive = no such curve, though single readings can be large; an effect the other way counts as inactive or inconclusive.

SMILES	HEK293 cAMP cs	TSHR ag	CRE-bla Fsk	ERK AVP block	IkB signaling	others
CC(C)CCOC(=O)c1c(N)n(CC2CCCO2)c2nc3ccccc3nc12 (stereo unspecified)	?	?	?	i	?
Cc1cccn2c(=O)c3c(nc12)N1CCC(Cc2ccccc2)CC1C1(C3)C(=O)N(C)C(=O)N(C)C1=O (stereo unspecified)	20µM	?	i	i	i
CCNc1nc(Cl)nc(NC(C)C)n1	i	i	7.9µM	i	i
CC(=O)C1=C(O)C2C3c4c[nH]c5cccc(c45)CC3C(C)(C)N2C1=O (stereo unspecified)	nt	nt	nt	i	nt
C[C@@H]1OC=C2[C@@H](O)[C@H]3O[C@H]3C(=O)[C@@]23[C@H]1[C@H]1C2=C([C@@H](O)[C@H]4O[C@@H]4C2=O)[C@@H]3O[C@@H]1C	i[11.4 µM]	i[11.4 µM]	nt	i[11.5 µM]	nt
CC(=NCc1cccnc1)c1c(O)n(Cc2ccccc2)c(=O)[nH]c1=O	i	i	?	i	i
COc1cc2c(c(OC)c1OC)-c1ccc(OC)c(=O)cc1[C@@H](NC(C)=O)CC2	i	?	1.3µM	i	?	CHO tox 24h=i;CHO tox 40h=i;CRE-luc potent=?
CCCCn1c(CN2CCN(c3ccc(F)cc3)CC2)nc2c1c(=O)n(C)c(=O)n2C	?	?	i	nt	i
CCC(=NCc1cccnc1)c1c(O)n(Cc2ccccc2)c(=O)[nH]c1=O	i	i	1.6µM	?	i
c1nc(N2CC2)c2cnn([C@@H]3CCCCO3)c2n1	i[11.4 µM]	i[11.4 µM]	i[7.6 µM]	i[11.5 µM]	i[11.4 µM]
O=c1[nH]c(=O)n(Cc2ccco2)c(O)c1C=NC1CC1	i	nt	i	i	i	parental cAMP=i
C[C@@]12CC[C@H]3[C@@H](CC[C@H]4C[C@@H](O)CC[C@]43C)[C@H]1CC[C@@H]2C(=O)C[C@H](O)C(F)(F)F	i[11.4 µM]	i[11.4 µM]	i[7.6 µM]	i[11.5 µM]	i[11.4 µM]
CC(=O)C1=C(O)[C@@H]2[C@@H]3c4c[nH]c5cccc(c45)C[C@@H]3C(C)(C)N2C1=O	i	i	1.3µM	i	i
NC[C@@H](O)CSP(=O)(O)O	i[11.4 µM]	i[11.4 µM]	i[7.6 µM]	i[11.5 µM]	i[11.4 µM]
CN(C)c1ccc(CN2CC=C(c3ccc(F)cc3)CC2)cc1	i	i	i	?	i	parental cAMP=i
CC1CCC(C(=O)NC(C(=O)N2CCC3(CC2)OCCO3)C(C)C)CC1 (stereo unspecified)	i	i	?	i	i
Cn1c(C(=O)N2CCC3(CC2)OCCO3)cc2c(=O)n(C)c3ccccc3c21	i	nt	?	i	i	CHO tox 24h=i;CHO tox 40h=i;CRE-luc potent=14µM
CN(C)c1ccc(Cc2ccc(N(C)C)cc2)cc1	i	?	i	?	i
CN(C)C=C1C(=O)N(C2CCCCC2)C(=O)N(C2CCCCC2)C1=O	i	i	i	i	?	CHO tox 24h=i;CHO tox 40h=?;CRE-luc potent=?
COc1ccc(OC)c(NC(=O)Cn2cc(C(=O)c3ccccc3F)c3ccccc32)c1	nt	nt	nt	nt	i
COCCOC(=O)c1c(N)n(Cc2ccccc2)c2nc3ccccc3nc12	16µM	?	16µM	i	i
CC(C)OC(=O)c1c(N)n(CC2CCCO2)c2nc3ccccc3nc12 (stereo unspecified)	?	?	10µM	i	i
CCCCn1c(NC(=O)c2ccco2)c(C(=O)OCC)c2nc3ccccc3nc21	6.3µM	?	?	i	i
COc1ccc(Cl)cc1NC(=O)CSc1ncnc2c1oc1ccccc12	i	i	0.1µM	i	i	CHO tox 24h=i;CHO tox 40h=i;CRE-luc potent=1.3µM
NC[C@@H](CC(=O)O)c1ccc(Cl)cc1	?	?	i	i	3.2µM!
SMILES	HEK293 cAMP cs	TSHR ag	CRE-bla Fsk	ERK AVP block	IkB signaling	others
CCCCn1c(N)c(C(=O)OCC2CCCO2)c2nc3ccccc3nc21 (stereo unspecified)	?	?	?	i	i
CCCCCn1c(N)c(C(=O)NCCN2CCOCC2)c2nc3ccccc3nc21	?	?	?	i	?
CC(C)C(=O)N1CCN(CCN=Cc2c(O)n(C)c(=O)n(C)c2=O)CC1	nt	nt	nt	nt	nt	CHO tox 24h=i;CHO tox 40h=i;CRE-luc potent=i
CN1C(=O)N(C)C(=O)C2(Cc3c(nc4ccccn4c3=O)N3CCC(Cc4ccccc4)CC32)C1=O (stereo unspecified)	i	nt	i	i	i
CC(C)NC[C@H](O)c1ccc(N)c(C#N)c1	0.005µM	?	?	?	i
CN(C)P1(N(C)C)=NC(C(F)(F)F)=NC(C(F)(F)F)=N1	i	i	i	?	i
CCN[C@]1(c2cccs2)CCCCC1=O	i	5µM	i	i	i
CC(C)CCn1c(N)c(C(=O)OCC2CCCO2)c2nc3ccccc3nc21 (stereo unspecified)	20µM	?	?	i	i
Cn1cc(C(=O)N2CCC3(CC2)OCCO3)c2c3ccccc3n(C)c2c1=O	i	i	?	i	i
CCOC(=O)c1c(N)n(Cc2ccco2)c2nc3ccccc3nc12	?	?	?	i	?
CNC[C@H](O)c1ccc(O)cc1	i	i	i	i	i
Cc1[nH]c2ccccc2c1C1=CCNCC1	i	i	?	i	i
O=c1[nH]c(=O)n(Cc2ccc(F)cc2)c(O)c1C=NCCN1CCCCC1	i	i	?	i	i
